Measurements reported in PubChem BioAssay (Tox21).
Inconclusive results are not listed. Activity calls are given as the source filed them. Unless noted, the call rests on the fitted dose curve; in most records, active means well fitted curve in the direction sought with a large enough effect in the repeat runs; inconclusive means weak or mixed curves; inactive means no such curve, though single readings can be large; an effect the other way counts as inactive or inconclusive.

Columns and labels:
[1] = qHTS assay to identify small molecule antagonists of the estrogen receptor alpha (ER-alpha) signaling pathway using the BG1 cell line in the presence of 0.1 nM 17-beta-estradiol - cell viability counter screen (AID 1259241); further: nearly all actives have a fitted effect of over 40% in size
In short: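 Cells were plated and left 24 hr, compounds in DMSO were pinned in, 17beta-estradiol was added to 0.1 nM final, and after 22 hr CellTiter-Fluor reagent was added for 30 min before fluorescence was read.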

[2] = qHTS assay to identify small molecule antagonists of the androgen receptor (AR) signaling pathway using the MDA cell line in the presence of 0.5 nM R1881 - cell viability counter screen (AID 1259242); further: nearly all actives have a fitted effect of over 45% in size
In short: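 qHTS format. MDA-kb2 (MMTV-luc, AR/GR responsive) + cpd + 0.5 nM R1881 final, 16 hr 37C/0% CO2 → CellTiter-Fluor 30 min → fluorescence intensity.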

[3] = biological target: Estrogen receptor (Homo sapiens) (UniProt P03372); assay: qHTS assay to identify small molecule antagonists of the estrogen receptor alpha (ER-alpha) signaling pathway using the BG1 cell line in the presence of 0.1 nM 17-beta-estradiol (AID 1259244); further: nearly all actives have a fitted effect of over 50% in size
In short: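 Reporter is a stably transfected luciferase under four estrogen responsive elements in VM7Luc4E2 cells expressing native full-length ER-alpha; inhibition of 0.1 nM (final) 17beta-estradiol-driven signal over 22 h is read by luminescence.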

[4] = qHTS assay to identify small molecule HDAC inhibitors (AID 1259364); further: potency means the concentration at half of the fitted maximal effect;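 further: wild-type HCT-116 cells with endogenous class I/II HDAC activity; nearly all actives have a fitted effect of over 45% in size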
In short: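 Quantitative high-throughput format: overnight-seeded HCT-116 cells got compounds for 2 hr at 37C; HDAC-Glo I/II reagent added, 30 min RT, luminescence measured.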

[5] = qHTS assay to identify small molecule HDAC inhibitors - cell viability counter screen (AID 1259365); further: series mostly up to about 92 µM; nearly all actives have a fitted effect of over 50% in size
In short: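 Counter screen in wild-type HCT-116 cells: compounds dissolved in DMSO are pin-transferred onto overnight-plated cells and left 2hr at 37C. ATP-based CellTiter-Glo luminescence then measures viable cells.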

[6] = qHTS assay to identify small molecule agonists of the sonic hedgehog signaling (Shh) pathway - cell viability counter screen (AID 1259366); further: nearly all actives have a fitted effect of over 50% in size
In short: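 Cells are plated at 2,000 per well and left 4hr at 37C, 5% CO2 before compound addition. After 23hr of treatment, CellTiter-Fluor reagent is added for 1hr at 37C and fluorescence is measured.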

[7] = qHTS assay to identify small molecule antagonists of the sonic hedgehog signaling (Shh) pathway - cell viability counter screen (AID 1259367); further: nearly all actives have a fitted effect of over 55% in size
In short: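 Fluorescence read-out (CellTiter-Fluor, 1 hr at 37C) taken after 23 hr compound treatment of 3T3 Gli1-Luc cells stimulated with conditioned medium. Cells were seeded at 2,000 per well and pre-incubated 4 hr.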

[8] = qHTS assay to identify small molecule agonists of the sonic hedgehog signaling (Shh) pathway (AID 1259368; calls by dose curve;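 further: NIH/3T3-derived 3T3Gli1-Luc cells carrying a stable Gli1-driven firefly luciferase reporter; series mostly up to about 92 µM; nearly all actives have a fitted effect of over 15% in size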)
In short: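 Quantitative high-throughput format using a Gli1-driven firefly luciferase reporter line derived from NIH/3T3 cells. After a 24 hr compound treatment at 37 C and 5% CO2, luminescence reported Gli1 response element activity.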

[9] = qHTS assay to identify small molecule antagonists of the sonic hedgehog signaling (Shh) pathway (AID 1259369; calls by dose curve; further: nearly all actives have a fitted effect of over 45% in size)
In short: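 Stable Gli1-Luc reporter NIH/3T3 clone; quantitative HTS in stimulated mode with conditioned medium. Luminescence measured after 24hr compound treatment at 37 C.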

[10] = qHTS assay to identify small molecule agonists of the estrogen receptor beta (ER-beta) signaling pathway - cell viability counter screen (AID 1259380); further: nearly all actives have a fitted effect of over 30% in size
In short: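 Steps: plate ER-beta-UAS-bla HEK293T cells, rest 6 hr; add compounds in DMSO; incubate 16 hr at 37C, 5% CO2; add FRET substrate 2 hr; add CellTiter-Glo, wait 30 min at room temperature; read luminescence.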

[11] = qHTS assay to identify small molecule antagonists of the estrogen receptor beta (ER-beta) signaling pathway - cell viability counter screen (AID 1259382); further: series mostly up to about 92 µM; nearly all actives have a fitted effect of over 55% in size
In short: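 Viability is scored by CellTiter-Glo luminescence (30 min, room temperature) in ER-beta-UAS-bla HEK293T wells already read for reporter fluorescence. Compound exposure lasts 16 hr at 37C alongside 1nM 17-beta-estradiol in charcoal-stripped serum medium.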

[12] = qHTS assay to identify small molecule agonists or antagonists of the thyroid stimulating hormone receptor (TSHR) signaling pathway - wild type cell line counter screen (AID 1259384; calls by dose curve)
In short: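 Wild-type Hek293 cells, 800/well, 18 h at 37C, then compound with Ro20-1724 for 30 min RT. cAMP by HTRF (cAMP-d2/anti-cAMP cryptate), 1 h RT, fluorescence read. 15 concentrations, triplicates.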

[13] = biological target: Thyrotropin receptor (Homo sapiens) (UniProt P16473); assay: qHTS assay to identify small molecule antagonists of the thyroid stimulating hormone receptor (TSHR) signaling pathway (AID 1259385; calls by dose curve; further: nearly all actives have a fitted effect of over 20% in size)
In short: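 TSHR-HEK293 cells (800/well) plated 18 h, then compounds with Ro20-1724 and TSH at 1.5 ng/mL final, 30 min at room temperature. cAMP quantified by HTRF (cAMP-d2/anti-cAMP-cryptate, 1 h); 15 concentrations in triplicate.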

[14] = qHTS assay to identify small molecule agonists of the androgen receptor (AR) signaling pathway in the presence of an antagonist - cell viability counter screen (AID 1259379);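 further: MDA-kb2 human breast cancer cells carrying an MMTV luciferase reporter; series mostly up to about 92 µM; nearly all actives have a fitted effect of over 25% in size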
In short: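 Nilutamide-containing (3.0uM final) MDA-kb2 cultures, 3,000 cells/well, were treated with compounds across 15 concentrations. After 16 hr at 37C with no CO2, cell viability was determined by CellTiter-Fluor fluorescence in the luciferase assay wells.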

[15] = biological target: Estrogen receptor beta (Homo sapiens) (UniProt Q92731); assay: qHTS assay to identify small molecule agonists of the estrogen receptor beta (ER-beta) signaling pathway (AID 1259377; active means well fitted activation curve with a large enough effect in the signal ratio in the repeat runs, not every such curve was filed as active; the % refers to the signal ratio)
In short: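 Agonist mode cell assay in GripTite HEK293T cells expressing an ER-beta fusion that drives beta-lactamase from an Upstream Activator Sequence; 16 hr compound exposure at 37C, then 2 h LiveBLAzer B/G FRET substrate at room temperature, fluorescence read-out.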

[16] = biological target: Estrogen receptor beta (Homo sapiens) (UniProt Q92731); assay: qHTS assay to identify small molecule antagonists of the estrogen receptor beta (ER-beta) signaling pathway (AID 1259378; active means well fitted inhibition curve with a large enough effect in the signal ratio in the repeat runs, not every such curve was filed as active; the % refers to the signal ratio)
In short: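 ER-beta-UAS-bla HEK293T cells in 2% charcoal-stripped FBS medium treated with compound plus 1nM final 17-beta-estradiol for 16 hr at 37C. Beta-lactamase reporter read by FRET substrate fluorescence after 2 hours at room temperature.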

[17] = biological target: Estrogen receptor (Homo sapiens) (UniProt P03372); assay: qHTS assay to identify small molecule agonists of the estrogen receptor alpha (ER-alpha) signaling pathway in the presence of an antagonist (AID 1259383; calls by dose curve; further: nearly all actives have a fitted effect of over 15% in size; further: potency means the concentration at half of the fitted maximal effect; on activation: top concentration of the series differs between compounds)
In short: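 Readout was ERE-driven luciferase luminescence in VM7Luc4E2 cells, which express full-length ER-alpha endogenously. Compounds were tested at 15 concentrations for 22hr alongside 10.0nM ICI-182,780 (final concentration).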

Measured: Potency

Chain of Estrogen receptor (Homo sapiens) (P03372 whole entry, looked up): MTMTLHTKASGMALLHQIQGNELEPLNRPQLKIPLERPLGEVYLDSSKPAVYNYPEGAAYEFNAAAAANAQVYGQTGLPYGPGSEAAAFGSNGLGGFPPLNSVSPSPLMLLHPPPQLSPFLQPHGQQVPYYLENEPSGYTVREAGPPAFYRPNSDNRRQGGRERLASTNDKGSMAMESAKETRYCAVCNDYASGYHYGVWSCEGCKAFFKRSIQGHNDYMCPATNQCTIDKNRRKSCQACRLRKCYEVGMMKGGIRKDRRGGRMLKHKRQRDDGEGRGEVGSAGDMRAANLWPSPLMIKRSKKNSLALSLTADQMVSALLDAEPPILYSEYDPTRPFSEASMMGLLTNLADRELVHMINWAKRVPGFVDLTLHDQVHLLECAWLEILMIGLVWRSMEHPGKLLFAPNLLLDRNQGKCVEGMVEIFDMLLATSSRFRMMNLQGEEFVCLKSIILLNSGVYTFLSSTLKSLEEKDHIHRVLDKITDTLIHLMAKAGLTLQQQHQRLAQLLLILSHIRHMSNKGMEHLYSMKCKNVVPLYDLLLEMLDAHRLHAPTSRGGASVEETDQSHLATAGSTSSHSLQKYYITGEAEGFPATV
Chain of Estrogen receptor beta (Homo sapiens) (Q92731 whole entry, looked up, the tested form may be a part): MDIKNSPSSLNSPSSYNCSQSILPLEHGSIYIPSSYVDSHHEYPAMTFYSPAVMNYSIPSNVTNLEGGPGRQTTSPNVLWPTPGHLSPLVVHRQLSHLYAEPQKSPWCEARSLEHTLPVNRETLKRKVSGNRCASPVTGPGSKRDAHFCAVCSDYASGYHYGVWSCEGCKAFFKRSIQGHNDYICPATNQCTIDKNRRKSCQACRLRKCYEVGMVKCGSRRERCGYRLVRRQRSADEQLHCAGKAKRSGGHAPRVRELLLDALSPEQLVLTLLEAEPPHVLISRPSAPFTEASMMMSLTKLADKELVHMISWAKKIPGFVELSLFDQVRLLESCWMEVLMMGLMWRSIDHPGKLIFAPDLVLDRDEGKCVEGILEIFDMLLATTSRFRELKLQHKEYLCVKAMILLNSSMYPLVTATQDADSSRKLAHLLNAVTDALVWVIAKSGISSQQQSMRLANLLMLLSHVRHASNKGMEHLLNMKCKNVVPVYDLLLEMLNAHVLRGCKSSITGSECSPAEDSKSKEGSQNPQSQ
Chain of Thyrotropin receptor (Homo sapiens) (P16473 whole entry, looked up): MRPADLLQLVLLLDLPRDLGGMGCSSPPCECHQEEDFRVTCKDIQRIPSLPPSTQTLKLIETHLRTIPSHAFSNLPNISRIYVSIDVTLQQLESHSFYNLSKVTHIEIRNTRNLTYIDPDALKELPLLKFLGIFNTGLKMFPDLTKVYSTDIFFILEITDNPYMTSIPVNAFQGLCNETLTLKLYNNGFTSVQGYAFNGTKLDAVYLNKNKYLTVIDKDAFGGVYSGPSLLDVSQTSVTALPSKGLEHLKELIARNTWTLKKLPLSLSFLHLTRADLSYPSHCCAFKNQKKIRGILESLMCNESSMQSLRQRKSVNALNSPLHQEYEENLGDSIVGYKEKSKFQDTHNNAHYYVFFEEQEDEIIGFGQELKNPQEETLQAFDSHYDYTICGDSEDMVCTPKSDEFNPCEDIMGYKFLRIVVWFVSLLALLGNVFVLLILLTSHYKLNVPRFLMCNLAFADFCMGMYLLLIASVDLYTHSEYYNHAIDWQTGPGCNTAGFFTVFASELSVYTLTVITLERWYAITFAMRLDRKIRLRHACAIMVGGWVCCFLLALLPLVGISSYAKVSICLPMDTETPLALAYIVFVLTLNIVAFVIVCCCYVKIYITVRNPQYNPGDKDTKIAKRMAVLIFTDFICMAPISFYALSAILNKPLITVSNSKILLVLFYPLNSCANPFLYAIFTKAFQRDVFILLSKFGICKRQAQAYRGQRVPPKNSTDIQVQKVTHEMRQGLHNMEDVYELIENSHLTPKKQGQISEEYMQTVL

N#CN=C1SCCN1Cc1ccc(Cl)nc1
not listed: [14] | [15] | [16] | [17]
inactive: all other assays above

CCCCCCCC(=O)Cl
not listed: [15] | [16] | [17]
inactive: all other assays above

ClCCN1CCCC1
not listed: [9]
inactive: all other assays above

CCCN1CCC[C@@H]2Cc3nc(N)ncc3C[C@H]21
not listed: [15] | [16]
inactive: all other assays above

CCOP(=S)(OCC)Oc1ccc(Cl)cc1Cl
not listed: [9] | [14]
inactive: all other assays above

ClCOCCl
not listed: [15]
inactive: all other assays above

CC(C)(N)Cc1ccc(Cl)cc1
not listed: [11] | [15] | [16]
inactive: all other assays above

C=C(Cl)CCl
not listed: [14] | [16]
inactive: all other assays above

O=P(O)(O)c1ccccc1
not listed: [15] | [16]
inactive: all other assays above

CCN(CC)CCOC(=O)C(O)(c1ccccc1)c1ccccc1
not listed: [15] | [16]
inactive: all other assays above

CCCCCCCCSC(=O)Oc1cc(Cl)nnc1-c1ccccc1
not listed: [12] | [13] | [14] | [15] | [16]
inactive: all other assays above

CCOC(=O)Nc1cccc(OC(=O)Nc2ccccc2)c1
active: [4] 3.86 µM | [17] 12.2 µM
not listed: [14] | [15]
inactive: all other assays above

Cc1cc(OC(=O)N(C)C)nn1C(=O)N(C)C
not listed: [15]
inactive: all other assays above

C/C=C/CC#N
not listed: [14]
inactive: all other assays above
